# Measured values from ChEMBL document CHEMBL3988442, “University of Dundee, Small-Polar-MMV Screening Library” (2021).
# For some assays here: Measured potencies and affinities stand elsewhere.
# Columns and labels:
# Parameters in all cases: scale not given: direction of the effect not stated beside the values
# [1] = molecular target: Protein translocase subunit SecA (Escherichia coli (strain K12)) (UniProt P10408); experiment: Assay to Identify E. coli SecA ATPase Inhibitors; type: functional; details: 30 µM
# Sequence of Protein translocase subunit SecA (Escherichia coli (strain K12)) (P10408 whole entry): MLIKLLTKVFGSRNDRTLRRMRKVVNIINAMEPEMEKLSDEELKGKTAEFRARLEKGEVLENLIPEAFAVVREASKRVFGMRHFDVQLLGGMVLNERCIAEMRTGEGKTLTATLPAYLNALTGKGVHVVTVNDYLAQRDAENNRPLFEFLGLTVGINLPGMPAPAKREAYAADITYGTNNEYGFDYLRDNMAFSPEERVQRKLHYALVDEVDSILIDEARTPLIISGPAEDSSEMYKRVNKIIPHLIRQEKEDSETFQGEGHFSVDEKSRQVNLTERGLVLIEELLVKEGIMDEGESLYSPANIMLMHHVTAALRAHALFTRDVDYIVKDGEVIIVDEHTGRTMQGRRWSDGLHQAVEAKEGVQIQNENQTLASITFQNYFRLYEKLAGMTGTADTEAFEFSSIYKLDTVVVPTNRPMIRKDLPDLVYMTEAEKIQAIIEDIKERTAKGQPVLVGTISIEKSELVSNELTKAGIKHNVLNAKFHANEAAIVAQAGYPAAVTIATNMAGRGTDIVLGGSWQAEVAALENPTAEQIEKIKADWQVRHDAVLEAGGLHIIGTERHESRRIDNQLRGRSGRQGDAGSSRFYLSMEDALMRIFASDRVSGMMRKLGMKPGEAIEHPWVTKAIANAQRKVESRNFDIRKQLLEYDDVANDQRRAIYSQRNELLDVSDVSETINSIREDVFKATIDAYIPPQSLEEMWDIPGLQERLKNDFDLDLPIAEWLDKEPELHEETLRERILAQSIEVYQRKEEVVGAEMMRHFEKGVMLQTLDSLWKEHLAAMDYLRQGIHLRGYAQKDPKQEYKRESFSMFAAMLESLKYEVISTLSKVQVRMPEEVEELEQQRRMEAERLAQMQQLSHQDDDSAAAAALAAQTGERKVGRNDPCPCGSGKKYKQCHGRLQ
# [2] = molecular target: T1, Ubiquitin-activating enzyme e1, putative (Leishmania donovani (strain BPK282A1)) (UniProt E9BSI1); experiment: Leishmania donovani Ubiquitin Activating Enzyme (LdE1); type: functional; details: 30 µM
# T1 sequence (whole entry): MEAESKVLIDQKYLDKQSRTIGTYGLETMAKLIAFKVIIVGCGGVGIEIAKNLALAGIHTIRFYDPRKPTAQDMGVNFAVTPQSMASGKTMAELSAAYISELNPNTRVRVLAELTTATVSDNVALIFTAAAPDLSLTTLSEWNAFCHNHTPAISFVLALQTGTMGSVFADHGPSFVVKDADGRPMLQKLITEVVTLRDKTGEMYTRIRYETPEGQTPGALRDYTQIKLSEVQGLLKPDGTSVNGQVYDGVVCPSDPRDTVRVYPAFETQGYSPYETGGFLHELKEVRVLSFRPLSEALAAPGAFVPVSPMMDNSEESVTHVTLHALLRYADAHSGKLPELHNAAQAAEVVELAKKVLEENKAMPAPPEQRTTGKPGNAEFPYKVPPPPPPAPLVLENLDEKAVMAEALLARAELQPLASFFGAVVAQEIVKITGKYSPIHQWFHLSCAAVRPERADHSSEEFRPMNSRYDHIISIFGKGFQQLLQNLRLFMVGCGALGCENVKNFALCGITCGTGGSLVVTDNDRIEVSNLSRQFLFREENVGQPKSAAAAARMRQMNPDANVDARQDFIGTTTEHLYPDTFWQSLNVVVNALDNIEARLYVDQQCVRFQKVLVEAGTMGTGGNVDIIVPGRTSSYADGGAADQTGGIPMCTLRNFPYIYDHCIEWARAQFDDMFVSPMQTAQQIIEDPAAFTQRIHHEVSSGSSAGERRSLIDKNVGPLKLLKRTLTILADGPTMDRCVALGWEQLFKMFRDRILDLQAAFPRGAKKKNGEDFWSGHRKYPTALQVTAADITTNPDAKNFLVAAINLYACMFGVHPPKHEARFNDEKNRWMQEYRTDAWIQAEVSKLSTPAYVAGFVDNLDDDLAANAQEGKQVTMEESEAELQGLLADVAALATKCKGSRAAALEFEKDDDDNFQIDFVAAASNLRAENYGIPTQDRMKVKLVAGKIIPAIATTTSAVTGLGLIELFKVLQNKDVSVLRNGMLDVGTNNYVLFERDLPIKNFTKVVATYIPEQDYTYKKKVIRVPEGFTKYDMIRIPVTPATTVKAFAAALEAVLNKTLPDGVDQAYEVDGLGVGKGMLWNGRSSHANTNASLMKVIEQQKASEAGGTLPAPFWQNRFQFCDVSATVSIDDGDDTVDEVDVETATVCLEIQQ
# [3] = molecular target: AMP-activated protein kinase, AMPK (Homo sapiens) (UniProt P54646+O43741+P54619+Q9UGJ0+Q9Y478+Q13131+Q9UGI9); experiment: AMP-dependent Kinase enzyme assay. An in vitro enzyme assay that detects ADP turnover that is directly proportional to AMPK activity. This uses naive AMPK that is activated during the assay with MK-8722; type: functional; details: 30 µM
# [4] = molecular target: Sialic acid-binding Ig-like lectin 9 (Homo sapiens) (UniProt Q9Y336); experiment: Hs-Siglec9 ALPHAscreen SOP 20170721; details: 10 µM
# Sequence of Sialic acid-binding Ig-like lectin 9 (Homo sapiens) (Q9Y336 whole entry): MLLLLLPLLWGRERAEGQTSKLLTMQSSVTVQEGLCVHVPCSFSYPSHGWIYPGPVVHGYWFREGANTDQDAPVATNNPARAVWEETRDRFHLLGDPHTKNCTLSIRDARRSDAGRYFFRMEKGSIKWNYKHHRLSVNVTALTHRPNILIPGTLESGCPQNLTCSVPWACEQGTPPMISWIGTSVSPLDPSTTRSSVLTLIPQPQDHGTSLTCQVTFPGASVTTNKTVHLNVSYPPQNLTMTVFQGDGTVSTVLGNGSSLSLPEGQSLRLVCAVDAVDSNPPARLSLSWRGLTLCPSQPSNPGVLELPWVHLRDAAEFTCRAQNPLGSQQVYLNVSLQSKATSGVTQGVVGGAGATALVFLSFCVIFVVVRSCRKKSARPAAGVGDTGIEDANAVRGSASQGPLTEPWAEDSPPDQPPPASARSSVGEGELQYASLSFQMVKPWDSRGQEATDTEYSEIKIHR
# [5] = test system: Trypanosoma cruzi; experiment: Trypanosoma cruzi phosphomannomutase and mannose-1-phosphate guanylyltransferase assay; type: functional; details: 10 µM
# [6] = molecular target: T2, Arginase-2, mitochondrial (Homo sapiens) (UniProt P78540); experiment: in vitro enzyme assay to detect the production of urea directly proportional to the activity of Arginase II; type: functional; details: 33.3 µM; further: in the data most compounds retested in dose-response had high values
# T2 sequence (whole entry): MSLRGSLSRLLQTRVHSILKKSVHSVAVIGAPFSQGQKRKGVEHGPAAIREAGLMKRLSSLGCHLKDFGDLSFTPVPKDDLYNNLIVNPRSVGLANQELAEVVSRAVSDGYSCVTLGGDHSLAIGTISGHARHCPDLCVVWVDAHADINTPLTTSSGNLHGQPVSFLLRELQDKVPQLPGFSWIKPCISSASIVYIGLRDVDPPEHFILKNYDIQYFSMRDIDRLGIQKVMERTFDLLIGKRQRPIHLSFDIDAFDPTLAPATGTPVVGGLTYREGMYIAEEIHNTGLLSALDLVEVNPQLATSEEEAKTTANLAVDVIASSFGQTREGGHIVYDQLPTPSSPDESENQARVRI
# [7] = molecular target: T3, Proteasome subunit beta (Trypanosoma cruzi) (UniProt O96673); experiment: Trypanosoma cruzi proteasome chymotrypsin-like activity (TcProtChymo) assay.; further: in the data most compounds retested in dose-response had high values; type: functional; details: 9.37 µM
# T3 sequence (whole entry): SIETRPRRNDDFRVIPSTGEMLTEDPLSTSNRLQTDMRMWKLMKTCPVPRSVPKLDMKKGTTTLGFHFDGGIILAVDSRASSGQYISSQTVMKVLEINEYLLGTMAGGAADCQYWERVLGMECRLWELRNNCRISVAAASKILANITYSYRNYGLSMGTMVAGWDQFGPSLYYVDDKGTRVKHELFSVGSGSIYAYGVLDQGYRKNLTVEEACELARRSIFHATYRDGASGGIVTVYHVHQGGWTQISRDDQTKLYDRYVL
# [8] = species on record: Homo sapiens; experiment: To identify inhibition of the IFN signalling (Jak-Stat) pathway via expression of an eGFP reporter gene under the control of an IFN-stimulated response element (ISRE) containing MxA promoter.; type: functional; details: 30 µM
# [9] = molecular target: T4, Tyrosyl-tRNA synthetase, putative (Trypanosoma cruzi (strain CL Brener)) (UniProt Q4DSP6); experiment: Trypanosoma cruzi tyrosyl tRNA synthetase (TcYRS) _High Tyrosine SOP; type: functional; details: 30 µM; further: in the data most compounds retested in dose-response had high values
# T4 sequence (whole entry): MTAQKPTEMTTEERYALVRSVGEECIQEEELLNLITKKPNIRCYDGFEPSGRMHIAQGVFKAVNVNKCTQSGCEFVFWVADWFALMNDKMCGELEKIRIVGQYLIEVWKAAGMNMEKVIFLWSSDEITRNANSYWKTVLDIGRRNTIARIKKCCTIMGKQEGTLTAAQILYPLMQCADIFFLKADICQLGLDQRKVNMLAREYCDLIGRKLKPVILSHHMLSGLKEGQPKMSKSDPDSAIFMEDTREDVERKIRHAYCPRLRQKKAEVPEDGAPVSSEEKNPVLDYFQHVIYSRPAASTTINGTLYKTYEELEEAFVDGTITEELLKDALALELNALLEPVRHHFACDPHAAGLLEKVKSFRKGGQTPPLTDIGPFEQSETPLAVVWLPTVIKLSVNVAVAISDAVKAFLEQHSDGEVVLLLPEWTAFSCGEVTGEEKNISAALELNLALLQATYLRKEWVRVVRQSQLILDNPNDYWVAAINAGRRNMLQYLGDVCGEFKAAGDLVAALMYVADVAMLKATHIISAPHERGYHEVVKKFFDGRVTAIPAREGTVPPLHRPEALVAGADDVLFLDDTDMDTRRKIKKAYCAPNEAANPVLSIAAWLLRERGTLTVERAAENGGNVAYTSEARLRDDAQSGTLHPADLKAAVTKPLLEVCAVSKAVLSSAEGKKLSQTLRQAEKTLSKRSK
# [10] = molecular target: T4, Tyrosyl-tRNA synthetase, putative (Trypanosoma cruzi (strain CL Brener)); experiment: Trypanosoma cruzi tyrosyl tRNA synthetase (TcYRS) SOP; type: functional; details: 30 µM
# [11] = molecular target: Chromo domain-containing protein 1 (Saccharomyces cerevisiae (strain ATCC 204508 / S288c) (Baker's yeast)) (UniProt P32657); experiment: ScCHD-1 Enzyme Inhibition Assay; type: functional; details: 30 µM; further: in the data most compounds retested in dose-response had high values
# Sequence of Chromo domain-containing protein 1 (Saccharomyces cerevisiae (strain ATCC 204508 / S288c) (Baker's yeast)) (P32657 whole entry, the tested form may be a part): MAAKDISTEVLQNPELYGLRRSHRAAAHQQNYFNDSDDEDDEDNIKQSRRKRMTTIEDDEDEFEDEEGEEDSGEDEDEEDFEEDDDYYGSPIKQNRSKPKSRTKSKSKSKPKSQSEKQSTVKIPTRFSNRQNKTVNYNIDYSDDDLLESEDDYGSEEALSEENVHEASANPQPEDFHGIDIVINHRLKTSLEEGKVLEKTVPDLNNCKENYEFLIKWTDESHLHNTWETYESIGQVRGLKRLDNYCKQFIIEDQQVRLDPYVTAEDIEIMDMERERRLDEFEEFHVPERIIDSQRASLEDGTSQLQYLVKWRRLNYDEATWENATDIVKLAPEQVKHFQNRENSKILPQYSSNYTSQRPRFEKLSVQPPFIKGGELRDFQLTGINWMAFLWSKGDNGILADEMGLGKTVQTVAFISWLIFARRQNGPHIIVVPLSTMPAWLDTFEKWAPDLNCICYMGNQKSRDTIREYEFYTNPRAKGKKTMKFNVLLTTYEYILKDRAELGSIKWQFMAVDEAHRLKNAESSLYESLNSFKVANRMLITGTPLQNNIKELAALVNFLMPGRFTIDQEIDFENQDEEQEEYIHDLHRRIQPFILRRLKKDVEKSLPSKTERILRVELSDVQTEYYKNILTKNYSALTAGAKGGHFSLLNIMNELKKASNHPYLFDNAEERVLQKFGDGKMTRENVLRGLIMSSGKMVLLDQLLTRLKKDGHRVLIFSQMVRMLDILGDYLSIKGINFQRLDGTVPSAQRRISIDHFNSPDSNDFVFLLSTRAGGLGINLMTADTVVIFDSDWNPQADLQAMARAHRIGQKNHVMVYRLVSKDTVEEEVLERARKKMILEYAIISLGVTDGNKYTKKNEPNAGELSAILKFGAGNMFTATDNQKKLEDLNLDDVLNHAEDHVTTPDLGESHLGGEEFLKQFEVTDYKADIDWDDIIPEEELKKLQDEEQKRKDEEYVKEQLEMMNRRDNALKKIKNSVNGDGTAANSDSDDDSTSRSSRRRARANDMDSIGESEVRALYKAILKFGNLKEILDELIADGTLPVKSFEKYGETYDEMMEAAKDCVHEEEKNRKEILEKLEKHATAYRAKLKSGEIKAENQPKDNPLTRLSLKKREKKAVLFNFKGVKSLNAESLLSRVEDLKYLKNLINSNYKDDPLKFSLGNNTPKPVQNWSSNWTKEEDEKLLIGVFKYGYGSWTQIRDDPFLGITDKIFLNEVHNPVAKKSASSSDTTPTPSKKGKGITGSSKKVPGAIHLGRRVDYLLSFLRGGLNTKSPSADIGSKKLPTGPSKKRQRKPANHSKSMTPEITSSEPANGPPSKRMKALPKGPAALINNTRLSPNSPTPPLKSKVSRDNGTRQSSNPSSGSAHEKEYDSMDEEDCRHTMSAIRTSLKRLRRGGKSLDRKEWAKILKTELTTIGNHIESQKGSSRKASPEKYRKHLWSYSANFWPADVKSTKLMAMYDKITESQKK
SMILES,Percent Effect [1] [%],Percent Effect [2] [%],Percent Effect [3] [%],Percent Effect [4] [%],Percent Effect [5] [%],Percent Effect [6] [%],Percent Effect [7] [%],Percent Effect [8] [%],Percent Effect [9] [%],Percent Effect [10] [%],Percent Effect [11] [%]
O=C(CCO)N1CCOC2(CCCN(C(=O)c3ccco3)C2)C1 (stereo unspecified),2.21,-5.2,0.24,19.9,4.82,4.14,11.3,-33.1,-12.9,-13.6,0.942
CCCn1c(C)c(CC(=O)N(C)CCOC)c2c1CC(C)(C)CC2=O,-3.48,5.2,0.628,11.4,6.59,-38.6,3,-27.9,6.45,8.64,-8.76
COCCOc1ccc(NC(=O)N2CCCC2c2cc(C)no2)cn1 (stereo unspecified),-4.97,0,0.449,5.01,-0.686,-1.05,5.74,9.34,5.71,2.35,-14.1
Cc1cnc(NC(=O)N2CCCC2)s1,-4.49,2.7,-1.71,2.98,8.5,-0.744,15.4,6.72,1.07,3.7,1.48
CO[C@@H]1CCN(Cc2cnn(C)c2)[C@@H]2CN(Cc3ccco3)C[C@@H]21,-5.25,4,5.3,4.49,-1.38,-0.528,11.8,-13.9,0,2.56,-0.166
CC1Cc2ccccc2N1Cc1occc1C(=O)OCC(N)=O (stereo unspecified),-4.31,11,7.16,10.7,4.56,-3.99,5.91,17,8.33,13.6,-3.53
CCOc1ccccc1C(CC(=O)Nc1nc(C)cs1)NC(C)=O (stereo unspecified),-1.09,5.26,-0.999,0.981,-2.63,4.21,6.85,10.1,3.43,9.76,-5.47
CCOc1nc2cccnc2n(CC(=O)NCCOC)c1=O,-0.937,23.4,3.02,-0.135,3.85,-1.94,10.4,3.76,3.17,11.5,-9.72
Cc1ccc(S(=O)(=O)N2CSCC2C(=O)N(C)C2CC2)cc1Cl (stereo unspecified),-5.45,5.41,-2.19,10.8,6.16,1.74,7.47,5.7,0,3.7,-5.33
CNS(=O)(=O)Cc1ccc(CNC(=O)Nc2cn[nH]c2)cc1,-5.68,20.2,6.15,-12.1,-3.68,1.52,8.11,18.9,2.46,13.9,-0.403
COCCNC(=O)[C@@H]1CC[C@@H]2[C@@H](CCN2Cc2cnn(C)c2)O1,-1.36,13.3,-7.81,2.22,-0.386,-43.5,9.74,2.61,3.12,10,-7.85
COCC1CCN(c2cc(C3CN(C)CCO3)nc(C)n2)CC1 (stereo unspecified),-3.57,-5.33,6.9,-0.404,-1.77,0.233,2.38,6.27,-1.06,-3.85,9.94
CCc1csc(C2CCCN(C(=O)c3c[nH]c(C)n3)C2)n1 (stereo unspecified),-1.65,7.79,-3.3,1.9,6.18,-1.78,-3.88,-6.54,2.91,12.2,-6.32
COc1ccc(Cl)cc1NCC(=O)NCCNc1cnccn1,-3.85,-5.41,2.13,13.2,-2.17,-2.4,3.96,-1.56,4.43,13.6,-3.88
Cc1cc(N2CCN(Cc3ccc(C)o3)CC2)cc(C)n1,-4.6,5.33,-0.471,15,1.46,2.08,20.2,2.05,8.2,16.1,-6.19
Cc1ncsc1CCC(=O)NCc1cc2n(n1)CCN(C(=O)N(C)C)C2,-0.664,1.39,-1.68,-4.18,-4.96,3.97,15.3,6.29,3.16,2.56,-1.68
